A selection: hits, their analogues and other compounds. The true share with any hit is near 19%.
HT1080 IDH1KD tx = HT-1080 IDH1 knockdown cell toxicity (counter line); Potency, µM (top dose mostly 46.1 µM), inactives show at the highest dose activity, negative = toxicity, usual class: cytotoxic; HT-1080 IDH1 knockdown viability, ATP luminescence, 48 h; 360,000 compounds, 2% hits; AID 686971;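 further: potency means the concentration at half of the fitted maximal effect; 0% = DMSO wells and -100% = cell-free medium wells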
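CellTiter-Glo luminescence after 48 h compound exposure at 37 degrees C of IDH1-knockdown HT-1080 cells in 5% FBS RPMI. %Activity scaled between DMSO wells and cell-free media wells, with curves fitted and assigned curve classes.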
HT1080NT lethal = kills 2HG-producing HT-1080-NT fibrosarcoma cells; HT-1080-NT fibrosarcoma viability, CellTiter-Glo ATP luminescence, 48 h; Potency, µM (top dose mostly 46.1 µM), for the others: at the highest dose activity, negative = less viability, most hits filed as cytotoxic; 360,000 compounds, 1.6% hits;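 further: NT is the 2HG producing partner of a matched IDH1 knockdown line; potency means the concentration at half of the fitted maximal effect; 0% = DMSO-treated cells and -100% = media-only wells without cells; nearly all actives have a fitted effect of over 55% in size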
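Luminescent CellTiter-Glo readout after 48 hours of compound exposure at 37 degrees C defined viability of HT-1080-NT cells. Activity was normalized to DMSO wells and cell-free media wells; concentration-response curves were fitted and assigned curve classes.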
IL1B secr inh = inhibitors of inflammasome signaling (IL-1 beta secretion). 360,000 compounds, 4.7% hits. AID 743279. THP-1 LPS/ATP IL-1B secretion, AlphaLISA, 16 h; hits give low values. activity change, % at 57.5 µM; in the data active means activity change below about -50%; inconclusive means mostly about -30% to -49%
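THP-1 cells pretreated 1 hr with compounds (up to 57.5 uM final), then stimulated with LPS (250 ng/mL final) plus ATP (1.25 mM final); secreted IL-1B measured by AlphaLISA after 16 hr, decreased signal indicating inhibition.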
TDP1 cell noCPT = qHTS for Inhibitors of human tyrosyl-DNA phosphodiesterase 1 (TDP1): qHTS in cells in absence of CPT; Potency, µM (doses to about 46.2 µM), for the others: at the top dose activity change, negative = growth inhibition, most hits filed as inhibitors; DT40 Tdp1-/- hTDP1 cells, no CPT, ATP luminescence, 48 h; 420,000 compounds, 15% hits; further: potency means the concentration at half of the fitted maximal effect; nearly all actives have a fitted effect of over 55% in size
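Growth kinetics read by CellTiter-Glo luminescence after ≥48 hr at 37 °C. Cells: DT40 Tdp1-/- stably carrying human TDP1, 400 per well, compound exposure in the absence of CPT (DMSO vehicle).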
TDP1 cell CPT = DT40-hTDP1 cell growth loss with CPT; chicken DT40 Tdp1-/-;hTDP1 cells + 20 nM CPT, ATP luminescence, 48 h; 420,000 compounds, 12% hits; Potency, µM (doses to about 46.2 µM), inactives show at the top dose activity change, negative = growth inhibition, usual class: inhibitors; further: potency means the concentration at half of the fitted maximal effect; nearly all actives have a fitted effect of over 55% in size
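Chicken DT40 Tdp1-/- cells stably complemented with human TDP1 were seeded at 400 cells/well in medium containing 20 nM camptothecin, exposed to pin-transferred compounds, and grown at 37 °C for at least 48 hr. Viability was read as ATP luminescence.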
ELG1 DNA repair = ELG1-dependent DNA repair inhibition; 330,000 compounds, 2.3% hits; HEK293T ELG1-luciferase reporter, luminescence, 16 h; DNA damage induced by 5-fluorouridine; Potency, µM (doses to about 46.1 µM), for inactives: top-dose activity change, negative = inhibition, most hits filed as inhibitors; further: potency means the concentration at half of the fitted maximal effect; nearly all actives have a fitted effect of over 55% in size
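Cells (2,000 per well) received 5-fluorouridine plus test compound or DMSO and were incubated 16 hr at 37 °C, 5% CO2. Luciferase activity was read by luminescence 30 min after ONE-Glo addition; signal suppression marked inhibition of damage-induced ELG1 function.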
Active calls of the source: *; ? = inconclusive; nt = no result given; [ ] = dose if it differs, or a comment. Unless noted, the call rests on the fitted dose curve; in most records, active means well fitted curve in the direction sought with a large enough effect; inconclusive means small, poorly fitted or top-dose-only effect, or another doubt; inactive means no such curve, though single readings can be large; an effect the other way counts as inactive or inconclusive. Unless noted, on the % scale 0 is the no-effect control and ±100 the full control effect.

SMILES | HT1080 IDH1KD tx | HT1080NT lethal | IL1B secr inh | TDP1 cell noCPT | TDP1 cell CPT | ELG1 DNA repair
Cc1nn(-c2ccccc2)c(Cl)c1/C=N/NC(=O)CNC(=O)c1ccccc1Cl | -4.2% | -3.5% | 1.9 | ? | 20.6µM* | ?
O=C(Cc1cccs1)Nc1ccc(-c2nnc(-c3ccccc3)o2)cc1 | 22.7% | 4.6% | 0.5 | -29.8% | -21.1% | nt
O=C(Nc1ccc(NC(=O)c2cccs2)cc1Cl)c1ccco1 | -3.9% | -10.1% | -1.9 | -22.3% | -4.6% | ?
O=C(NCCc1cn[nH]c1)C1CCC(=O)N(CCc2cccc(F)c2)C1 (centres undefined) | 7.0% | 12.0% | 10.1 | ? | ? | 12.2%
CNC[C@H]1OCc2ccccc2-c2ccccc2C(=O)N([C@H](C)CO)C[C@H]1C | -2.5% | 1.7% | 6.5 | 2.1% | -3.1% | nt
COCCCNC(=O)CN1C(=O)c2cccnc2Sc2ccccc21 | nt | nt | nt | -8.8% | -7.1% | nt
Cc1cc(C)c(-c2csc(NC(=O)C3=COCCO3)n2)cc1C | -12.1% | -3.0% | -11.5 | 20.6µM* | 23.1µM* | ?
Cc1ncc(Cc2ccccc2)c(C2CCN(S(=O)(=O)C[C@]34CC[C@H](CC3=O)C4(C)C)CC2)n1 | nt | nt | nt | 14.6µM* | ? | nt
COc1cccc(-c2nnn(CC(=O)N3CCCCC3)n2)c1 | 4.3% | 11.9% | 15.6 | -6.5% | 20.7% | ?
CCOC(=O)c1c(NC(=O)CN2CCCCC2)sc(CN(C)C)c1-c1ccccc1 | 11.8% | 15.7% | -59.8* | ? | ? | -6.7%
CCOc1cccc2cc(-c3nc4sc(C(=O)Nc5ccc(C)cc5)c(C)c4c(=O)[nH]3)c(=O)oc12 | nt | nt | nt | -7.4% | -1.8% | nt
O=S(=O)(NCCc1cn2ccsc2n1)c1ccc(Cl)cc1 | nt | nt | nt | -15.3% | -16.8% | nt
Cc1ccc(S(=O)(=O)N2CC=C(c3ccc(F)cc3)CC2)cc1 | -2.1% | -1.2% | -5.4 | ? | 0.2% | 3.5%
O=C(Nc1ccccc1)OCCc1ccccn1 | 17.4% | 16.6% | -21.2 | -3.6% | -0.7% | nt
CS(=O)(=O)Nc1cccc(-c2cc(NCc3ccccc3)ncn2)c1 | nt | nt | nt | 2.6% | 6.9% | nt
CCCC(=O)Nc1nc(-c2ccc(OC)cc2)cs1 | -0.2% | 5.7% | -18.4 | ? | ? | ?
COC(=O)Cn1c(CN2CCN(c3ccc(F)cc3)CC2)nc2c1c(=O)n(C)c(=O)n2C | -14.2% | -24.9% | 47.4 | 1.84µM* | 2.31µM* | ?
Cc1ccc2c(c1)CN(CCNC(=O)c1ccc3nc(C)[nH]c3c1)CC(C)O2 (centres undefined) | nt | nt | nt | -7.2% | 7.0%[9.04 µM] | nt
CSc1ccccc1C(=O)NCCCn1ccnc1 | 20.6% | 9.4% | 16.0 | 10.9% | -2.9% | 11.6%
OCCOc1cccc(CN2CCC(CO)(CCOc3ccccc3)CC2)c1 | -1.9% | -3.5% | -8.9 | -14.9% | -29.2% | 1.4%
Cc1ccc(C23CC4CC(CC(NC(=O)NCCN(C)C)(C4)C2)C3)cc1 | ? | 20.6µM* | -6.8 | 23.1µM* | ? | -4.6%
O=C(CCl)N1N=C(c2ccco2)CC1c1ccco1 (centres undefined) | ? | 25.9µM* | -99.2* | 13µM* | 9.2µM* | ?
O=Cc1ccc2[nH]ccc2c1 | nt | nt | nt | -1.9% | 6.7% | nt
CCC1Nc2ncnc(N3CCOCC3)c2N(Cc2ccc(Cl)cc2)C1=O (centres undefined) | 8.6% | 7.6% | 34.7 | -4.0% | -6.9% | 2.5%
CCCCCCCCN1C(=O)[C@H](CC(=O)N2CCN(C(=O)c3ccco3)CC2)C[C@@]2(C(=O)OC)CCCCC=C12 | ? | ? | -25.3 | 23.1µM* | ? | nt
SMILES | HT1080 IDH1KD tx | HT1080NT lethal | IL1B secr inh | TDP1 cell noCPT | TDP1 cell CPT | ELG1 DNA repair
O=C(NC1CCN(Cc2ccccc2)CC1)c1ccc(Cn2c(=S)[nH]c3ccc(N4CCOCC4)cc3c2=O)cc1 | -13.5% | -9.7% | -14.1 | ? | ? | ?
CCOc1ccc(-c2ccc(NS(=O)(=O)c3ccc(C)cc3)cc2)nn1 | nt | nt | nt | ? | 16.4µM* | nt
O=C(NCc1ccc(C(F)(F)F)cc1)c1cccc2c(-c3cccnc3)coc12 | ? | ? | 0.0 | -29.7% | ? | nt
C[C@@H]1CN([C@@H](C)CO)C(=O)CCCn2nncc2CO[C@H]1CN(C)C(=O)Nc1ccccc1F | 7.6% | 1.0% | 14.5 | -18.0% | -8.0% | nt
COc1cc(Cl)c(C)cc1NC(=O)C1CCCN(c2ncnc3onc(-c4ccc(F)cc4)c23)C1 (centres undefined) | nt | nt | nt | 8.2µM* | 14.6µM* | nt
O=C(CSc1ccccc1)Nc1nc2ccccc2[nH]1 | ? | 11.6µM* | 26.3 | 20.6µM* | ? | ?
Cc1cccc(NC(=O)CN2CCc3cc4c(cc3C2C)OCCCO4)c1 (centres undefined) | -16.4% | -5.1% | -54.0* | ? | ? | 20.6µM*
CN1CCN(CCCNC(=O)CCc2nnc3n(Cc4ccccc4Cl)c(=O)c4ccccc4n23)CC1 | 1.8% | -1.2% | -13.1 | -0.3% | -18.3% | ?
COc1ccc(S(=O)(=O)N2CCN(CCCOc3ccc(F)cc3)CC2)cc1OC | -22.5% | 0.0% | -14.5 | 20.6µM* | ? | -17.0%
Cc1c(N/N=C(\C#N)C(=O)c2ccccc2)c(=O)n(-c2ccccc2)n1C | ? | -21.7% | 106.5 | 3.26µM* | 2.91µM* | ?
Cc1ccc(CS(=O)Cc2ccc(C(=O)N3CCN(c4ccccc4)CC3)o2)cc1 (centres undefined) | -2.2% | -5.4% | -15.3 | ? | 20.6µM* | ?
COc1cccc(-c2cc(NCc3cnc(C)cn3)ncn2)c1 | nt | nt | nt | -12.9% | 7.5% | nt
O=C(c1ccc(Cl)c(S(=O)(=O)N2CCOCC2)c1)N1CCc2ccccc2C1 | -13.3% | -0.3% | -63.7* | ? | ? | ?
CCN1C(=O)S/C(=C/c2ccsc2)C1=O | -0.5% | 4.3% | -25.7 | -20.0% | -10.2% | ?

Screening data (PubChem)
